{"source": "PubChem BioAssay AID2796", "about": "(The Scripps Research Institute Molecular Screening Center, 2010)", "note": "Screen size: about 320,000 compounds; about 8,000 (2.5%) were called active. This excerpt belongs to a sample that is enriched for actives. A number with no mark means an inactive call. Rule as the data show it: active = activation above about 47%; inactive = the rest."}
{"molecular_target": "Aryl hydrocarbon receptor (Homo sapiens) (UniProt P35869)", "sequence (P35869 whole entry, looked up)": "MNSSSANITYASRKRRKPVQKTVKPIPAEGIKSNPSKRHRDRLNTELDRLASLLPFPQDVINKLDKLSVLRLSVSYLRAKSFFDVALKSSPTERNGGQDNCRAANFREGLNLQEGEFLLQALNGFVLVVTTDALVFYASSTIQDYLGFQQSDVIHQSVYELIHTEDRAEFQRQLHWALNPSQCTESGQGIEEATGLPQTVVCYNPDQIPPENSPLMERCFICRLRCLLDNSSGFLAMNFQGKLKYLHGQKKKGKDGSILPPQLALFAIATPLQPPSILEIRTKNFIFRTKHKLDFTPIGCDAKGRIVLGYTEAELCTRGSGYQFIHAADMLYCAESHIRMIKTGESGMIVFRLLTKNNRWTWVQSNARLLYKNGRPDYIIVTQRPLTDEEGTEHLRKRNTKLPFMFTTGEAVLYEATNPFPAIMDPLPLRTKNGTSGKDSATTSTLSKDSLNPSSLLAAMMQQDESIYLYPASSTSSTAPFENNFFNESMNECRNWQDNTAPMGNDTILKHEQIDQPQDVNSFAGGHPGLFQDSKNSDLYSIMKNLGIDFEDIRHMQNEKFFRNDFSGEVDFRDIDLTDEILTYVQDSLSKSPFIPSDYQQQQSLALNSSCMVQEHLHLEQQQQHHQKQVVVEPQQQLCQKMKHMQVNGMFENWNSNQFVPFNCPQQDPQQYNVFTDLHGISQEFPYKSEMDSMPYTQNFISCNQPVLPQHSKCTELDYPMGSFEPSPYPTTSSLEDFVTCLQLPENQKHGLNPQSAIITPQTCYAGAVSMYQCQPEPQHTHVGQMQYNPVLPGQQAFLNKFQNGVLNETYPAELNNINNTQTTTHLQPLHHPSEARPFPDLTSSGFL", "assay": "AHR activators, primary screen, cell-based, luminescence, luciferase reporter, human (AID 2796);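 also: 0% = vehicle wells and 100% = reference agonist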", "conditions": "AHR-responsive luciferase reporter cells, at 5 µM, active compounds read high"}
{"smiles": "CN1c2ccc([N+](=O)[O-])cc2C(C)(C)C12C=Cc1cc(C(=O)O)ccc1O2", "note": "(stereo not drawn)", "activation": "0.9%"}
{"smiles": "CCC(C(=O)OC)n1cnc2c(oc3ccccc32)c1=O", "note": "(stereo not drawn)", "activation": "2.16%"}
{"smiles": "O=C(Nc1ccccc1)c1ccc2c(c1)OCCCO2", "activation": "-1.81%"}
{"smiles": "C=CCSc1nsc(NC(=O)Nc2cccc(C(C)=O)c2)n1", "activation": "41.3%"}
{"smiles": "CN(C(=O)CSc1nncc2ccccc12)C1CCCCC1", "activation": "8.04%"}
{"smiles": "COc1ccc2c(c1)CCC/C2=N\\OC(=O)c1ccccc1F", "activation": "2.52%"}
{"smiles": "COc1ccc(-c2nn(-c3ccccc3)cc2/C=N/Nc2ccccn2)cc1OC", "activation": "30.3%"}
{"smiles": "Brc1ccc(-c2csc(N/N=C/c3cccnc3)n2)cc1", "activation": "-4.57%"}
{"smiles": "COc1cc(/C=C/C(=O)Nc2ccc(OC)c(S(=O)(=O)N3CCOCC3)c2)ccc1OCC#N", "activation": "-0.9%"}
{"smiles": "O=[N+]([O-])c1ccc2[nH]c3c(c2c1)CCCC3O", "note": "(stereo not drawn)", "activation": "-1.41%"}
{"smiles": "CCc1ccccc1N(CC(=O)NCC1CCCO1)C(=O)CCC(=O)Nc1nccs1", "note": "(stereo not drawn)", "activation": "-2.18%"}
{"smiles": "CCOc1ccc(S(=O)(=O)Nc2nc3cc(OC)ccc3s2)cc1", "activation": "-1.36%"}
{"smiles": "CCOC(=O)c1c(C)n(C)c2ccc(OC)c(NS(=O)(=O)CC)c12", "activation": "55.7% (active)"}
{"smiles": "CCOC(=O)N1CCN(S(=O)(=O)N2CCCC(C(=O)NCCCN3CCC(C)CC3)C2)CC1", "note": "(stereo not drawn)", "activation": "0.65%"}
{"smiles": "COCc1cc(C)nc(SCC(=O)Nc2cccc(C)c2)c1C#N", "activation": "2.83%"}
{"smiles": "COc1ccc(C2OCC3(CO2)SC(=O)NC3=O)cc1OC", "note": "(stereo not drawn)", "activation": "3.57%"}
{"smiles": "Cc1cccc(COc2ccccc2/C=N/Nc2ccc([N+](=O)[O-])cc2)c1", "activation": "50.4% (active)"}
{"smiles": "CCCNC(=O)c1ccc(N2CCC3(CC2)CC(c2cccc(Br)c2)=NO3)c(NC(=O)c2ccco2)c1", "activation": "-6.12%"}
{"smiles": "CCc1ccccc1NC(=O)/C(=C/c1ccccc1)c1ccccc1", "activation": "0.15%"}
{"smiles": "NC(=O)C1CCN(C(=O)COc2ccc3c4c(c(=O)oc3c2)CCC4)CC1", "activation": "-1.05%"}
{"smiles": "CCOc1ccc(S(=O)(=O)Nc2cccc(C(=O)NCC3(N4CCCCC4)CCCCC3)c2)cc1", "activation": "-2.77%"}
{"smiles": "CC1(C)C2CCC13CS(=O)(=O)NC3C2", "note": "(stereo not drawn)", "activation": "1.31%"}
{"smiles": "O=C(CN1C(=O)NC2(CCOc3ccccc32)C1=O)NCc1ccc(F)cc1", "note": "(stereo not drawn)", "activation": "0.77%"}
{"smiles": "Cc1ccc(Cl)cc1NC(=O)C1CCCN(c2cnccn2)C1", "note": "(stereo not drawn)", "activation": "80% (active)"}
{"smiles": "CC1(C)Oc2ccc(C(=O)N3CCOCC3)cc2N(CC(=O)Nc2ccccc2)C1=O", "activation": "1.48%"}
{"smiles": "CCOC(=O)C1CCN(C(=O)COc2cccc3ccccc23)CC1", "activation": "6.85%"}
{"smiles": "CCCC(=O)N=c1sc2cccc(F)c2n1C", "activation": "5.82%"}
{"smiles": "CC(=O)c1ccccc1OCc1ccc(C(=O)c2ccccc2)cc1", "activation": "0.89%"}
{"smiles": "CC(=O)Nc1ccc(C(=O)Nc2nc(-c3cc(C)n(Cc4ccccc4)c3C)cs2)cc1", "activation": "2.48%"}
{"smiles": "Cc1c(C(=O)Nc2cccc(Cl)c2)cn2c(nc3ccccc32)c1C#N", "activation": "7.03%"}
{"smiles": "COc1ccccc1NC(=O)CSc1nnc(Cn2nnc(-c3ccccc3)n2)n1-c1ccccc1", "activation": "-0.61%"}
{"smiles": "CCOc1ccccc1NC(=O)COc1ccc(S(=O)(=O)N2CCCC2)cc1", "activation": "7.9%"}
{"smiles": "COc1cc(C)nc(N2CCCC(C(=O)NCC(C)C)C2)n1", "note": "(stereo not drawn)", "activation": "5.81%"}
{"smiles": "C/C(=N\\NC(=O)c1ccc2ccccc2c1)c1cccnc1", "activation": "32.5%"}
{"smiles": "O=C(/C=C/Sc1ncn[nH]1)c1ccc(Cl)cc1", "activation": "0.35%"}
{"smiles": "Cc1cc(NC(=O)/C=C/C(=O)N(c2ccccc2C)C(C(=O)NC2CCCC2)c2ccc(F)cc2)no1", "note": "(stereo not drawn)", "activation": "6.2%"}
{"smiles": "NC(=O)C1=C[C@@H](c2csc3ccccc23)C[C@@H](OCc2ccc(CO)cc2)O1", "activation": "-0.11%"}
{"smiles": "O=C(CNC(=O)c1cc(=O)[nH]c2ccccc12)Nc1ccc(F)c(F)c1", "activation": "70.8% (active)"}
{"smiles": "O=C(N/N=C/c1c[nH]c2ccccc12)c1cc2ccccc2o1", "activation": "99% (active)"}
{"smiles": "O=C(CN1C(=O)NC2(CCCC2)C1=O)Nc1cc(C(F)(F)F)ccc1N1CCOCC1", "activation": "-0.32%"}
{"smiles": "O=C(Nc1ccc(NC(=O)c2ccc3c(c2)OCO3)cc1)c1cccc(Cl)c1", "activation": "-2.05%"}
{"smiles": "CCC(=O)/C=C1\\Sc2ccccc2N1CC", "activation": "47.6% (active)"}
{"smiles": "COc1cccc(-c2nc3cc(C)ccc3o2)c1", "activation": "83.1% (active)"}
{"smiles": "O=C(Nc1ccc2sc3ccccc3c(=O)c2c1)c1ccccc1Cl", "activation": "49.1% (active)"}
{"smiles": "O=C(NCC#CCSc1nnc(-c2cccc3ccccc23)o1)c1cccs1", "activation": "-2.43%"}
{"smiles": "Cn1cncc1C#Cc1c(-c2ccsc2)sc2ccccc12", "activation": "52.7% (active)"}
{"smiles": "Cc1nn(C)c(C)c1Sc1ccccc1N", "activation": "2.57%"}
{"smiles": "COc1cccc(/C=C/C(=O)Nc2ccc3c(c2)OCCO3)c1", "activation": "-3.92%"}
{"smiles": "NC(=O)N/N=C\\c1cccs1", "activation": "-0.87%"}
{"smiles": "Cn1c(C(=O)NCCc2ccsc2)cc2c(=O)n(C)c3ccccc3c21", "activation": "86.4% (active)"}
{"smiles": "Cc1ccc(NC(=O)C2CCC(C(C)(C)C)CC2)cc1S(=O)(=O)N1CCOCC1", "note": "(stereo not drawn)", "activation": "1.24%"}
{"smiles": "CNC(=O)Nc1cc(C(C)(C)C)no1", "activation": "1.28%"}
{"smiles": "O=c1c(/C=N/O)coc2ccc(Cl)cc12", "activation": "-0.55%"}
{"smiles": "O=C(OCC(=O)N1CCN(C(=O)c2ccco2)CC1)c1cccc(O)c1", "activation": "4.27%"}
{"smiles": "COC(=O)c1ccc(NC(=O)CSc2nc(N)c(NC(=O)c3ccc(Br)o3)c(=O)[nH]2)cc1", "activation": "-1.66%"}
{"smiles": "COc1cccc2sc3cc(NCC[C@@H]4CCCN4C)ccc3c(=O)c12", "activation": "72.2% (active)"}
{"smiles": "COc1ccc(-c2cc(C(=O)NCCCN3CCCC3=O)c3ccccc3n2)cc1OC", "activation": "11.6%"}
{"smiles": "CCn1c2ccccc2c2cc(NC(=O)C/C(C)=N/NC(=O)c3ccccc3N)ccc21", "activation": "95.2% (active)"}
{"smiles": "CCN(CC)C(=O)CC1(c2ccccc2OC)CCOC(C(C)C)C1", "note": "(stereo not drawn)", "activation": "-3.4%"}
{"smiles": "O=c1c2ccccc2c(-c2ccccc2)nn1-c1ccccn1", "activation": "0.2%"}
{"smiles": "Cc1ccc2nc(/C(C#N)=C\\c3ccc(OC(=O)c4cccs4)cc3)[nH]c2c1", "activation": "80.8% (active)"}
{"smiles": "CC1=CC=CC2=N/C(=N\\S(=O)(=O)c3ccc(F)cc3F)c3ccccc3CN12", "activation": "68.7% (active)"}
{"smiles": "Cc1ccc2c(Cl)c(C(=O)Nc3nn[nH]n3)sc2c1", "activation": "1.09%"}
